The source made the active and inactive calls. No rule for the calls is given here.
target: Bifunctional epoxide hydrolase 2 (Homo sapiens) (UniProt P34913); assay: sEH inhibitor concentration-response potency, dose response, biochemical, human sEH, fluorescence, Infinite200 (AID 1026); details: recombinant human sEH, fluorogenic substrate, at 0.2 µM, active compounds read high
Sequence (P34913 whole entry, looked up): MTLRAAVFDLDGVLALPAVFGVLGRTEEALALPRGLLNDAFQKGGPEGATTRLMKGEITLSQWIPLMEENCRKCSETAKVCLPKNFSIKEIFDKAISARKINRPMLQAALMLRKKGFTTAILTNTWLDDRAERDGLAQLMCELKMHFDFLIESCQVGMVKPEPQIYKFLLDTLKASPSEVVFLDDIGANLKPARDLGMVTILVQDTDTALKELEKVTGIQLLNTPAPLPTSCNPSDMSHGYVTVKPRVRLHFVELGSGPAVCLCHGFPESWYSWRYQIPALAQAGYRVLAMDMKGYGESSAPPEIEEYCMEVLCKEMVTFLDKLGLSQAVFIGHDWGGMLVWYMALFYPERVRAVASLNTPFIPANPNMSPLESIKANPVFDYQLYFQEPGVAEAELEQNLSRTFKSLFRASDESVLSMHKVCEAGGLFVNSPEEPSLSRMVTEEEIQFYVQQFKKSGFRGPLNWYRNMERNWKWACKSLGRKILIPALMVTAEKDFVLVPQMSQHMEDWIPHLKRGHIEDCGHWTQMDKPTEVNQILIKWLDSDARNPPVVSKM

inhibition, inactive:
Cn1c(C(=O)N2CCCC(C(=O)NCCCSC3CCCCC3)C2)cc2sccc21 (stereo unspecified) 49.4%
O=C(NCCC1=CCCCC1)c1ccc2c(c1)N(Cc1ccccc1)C(=O)CS2 52.3%
Cc1nc2cc(NC(=O)NCCC3=CCCCC3)ccc2o1 45%
O=C(COc1c(F)c(F)c(C(F)(F)F)c(F)c1F)Nc1ccc(N2CCOCC2)c(Cl)c1 49.2%
CCCCOc1cccc(/C=N/NC(=O)c2csc(C)c2C)c1 60.7%
Cc1cc2cc(CNC(=O)NC3CCCCC3)ccc2[nH]1 60%
Cc1ccc(-n2nnnc2SCC(=O)NCCC2=CCCCC2)c(C)c1 41.9%
O=C(Nc1cccc2ccccc12)c1ccc(OC(=S)N2CCOCC2)cc1 68.8%
Cc1ccccc1CSCCNC(=O)CCSc1ccccc1 44.2%
CCc1ccc(/C=N/NC(=O)c2ccc(OC3CCCC3)cc2)s1 65.8%
O=C(NC1CCCCC1)NC1CC2CCC(C1)N2Cc1nnnn1Cc1ccc2c(c1)OCO2 (stereo unspecified) 74.2%
CCN(CCCNC(=O)C1CCN(S(=O)(=O)N2CCC3(CC2)OCCO3)CC1)c1ccccc1 53.8%
CCc1ccc(NC(=O)Nc2ccc3c(c2)N(C)C(=O)CS3)cc1 61.2%
O=C(N/N=C/c1ccc(O)cc1)c1csc2ccccc12 54.5%
CCOc1ccc(NC(=O)NCCCSC2CCCCC2)cc1 54.6%
O=C(Nc1ccc2c(c1)nc1n2CCN(Cc2ccccc2)C1)NC1CCCCC1 58.4%
